Test results from the antibiotic and cytotoxicity screens of Wong et al. (2023).
Among all 39,000 compounds or so, about 1,500 (3.8%) were called active. The full list was thinned out, with actives kept by preference.

system: HSkMC (human skeletal muscle cells); assay: cytotoxicity call (relative viability < 0.9); conditions: 10 µM

**Q.** COCC(=O)N1CC(C)(C)c2cc(-c3csc(NC(=O)c4ccc(F)c(OC(F)(F)F)c4)n3)ccc21 was tested. Which cytotoxicity call did it give?
**A.** inactive

**Q.** With Cc1noc(C)c1NC(=O)N(C)C[C@@H]1OCCCC[C@H](C)Oc2ccc(NC(=O)C3CCCCC3)cc2C(=O)N([C@@H](C)CO)C[C@@H]1C as the compound, how does the cytotoxicity call read?
**A.** inactive

**Q.** How did the cytotoxicity call turn out when COC1=C2C[C@@H](C)C[C@H](OC)[C@H](O)[C@@H](C)/C=C(\C)[C@H](OC(N)=O)[C@@H](OC)/C=C/C=C(\C)C(=O)NC(=CC1=O)C2=O was run?
**A.** active

**Q.** Which cytotoxicity call does the source give for Cc1ccc(S(=O)(=O)Nc2ccc3c(c2)CC(=O)N([C@H](C)CO)C[C@H](C)[C@H](CN(C)Cc2ccc(-c4ccccc4)cc2)O3)cc1 here?
**A.** inactive

**Q.** O=C(O)CC[C@H]1CCCCN1 was tested. Which cytotoxicity call did it give?
**A.** inactive

**Q.** With COc1ccc(NC(=O)N(C)C[C@H]2Oc3ccc(NS(=O)(=O)c4c(C)noc4C)cc3C(=O)N([C@@H](C)CO)C[C@H]2C)cc1 as the compound, how does the cytotoxicity call read?
**A.** inactive

**Q.** Which cytotoxicity call does the source give for NS(=O)(=O)c1ccc(N2CCCC2=O)cc1 here?
**A.** inactive

**Q.** With C[C@@H]1CN([C@H](C)CO)C(=O)c2cc(NS(=O)(=O)c3ccc(Cl)cc3)ccc2O[C@@H](C)CCCCO[C@H]1CN(C)C(=O)Nc1ccc(C(F)(F)F)cc1 as the compound, how does the cytotoxicity call read?
**A.** active

**Q.** For NC[C@H]1CC[C@H](C(=O)O)CC1, which cytotoxicity call is on record?
**A.** inactive

**Q.** Which cytotoxicity call does the source give for C[C@H](CO)N1C[C@H](C)[C@@H](CN(C)C(=O)CCCN(C)C)OCCCC[C@H](C)Oc2ccc(NC(=O)Nc3ccc(C(F)(F)F)cc3)cc2C1=O here?
**A.** inactive

**Q.** Which cytotoxicity call does the source give for CC1=C(/C=C/C(C)=C/C=C/C(C)=C\C(=O)O)C(C)(C)CCC1 here?
**A.** inactive

**Q.** With Cn1c(C(=O)N[C@H](CO)Cc2c[nH]c3ccccc23)cc(=O)n(C)c1=O as the compound, how does the cytotoxicity call read?
**A.** inactive

**Q.** How did the cytotoxicity call turn out when C[C@@H]1CN([C@@H](C)CO)C(=O)c2cc(NS(=O)(=O)c3cccs3)ccc2O[C@@H](C)CCCCO[C@H]1CN(C)C(=O)Nc1cccc2ccccc12 was run?
**A.** inactive

**Q.** CCOC(=O)C1=CC(OC(CC)CC)C(NC(C)=O)C(N)C1.O=P(O)(O)O (stereo unspecified) was tested. Which cytotoxicity call did it give?
**A.** inactive

**Q.** For C[C@H]1CN([C@@H](C)CO)C(=O)Cc2cc(NC(=O)Nc3ccc(C(F)(F)F)cc3)ccc2O[C@@H]1CN(C)Cc1ccc(Oc2ccccc2)cc1, which cytotoxicity call is on record?
**A.** active

**Q.** C[C@H](CO)N1C[C@H](C)[C@H](CN(C)Cc2ccc(C(F)(F)F)cc2)Oc2ccc(NC(=O)Nc3ccc(C(F)(F)F)cc3)cc2CC1=O was tested. Which cytotoxicity call did it give?
**A.** active

**Q.** Which cytotoxicity call does the source give for CC(=O)Oc1ccccc1C(=O)Nc1ccccc1 here?
**A.** inactive

**Q.** With OCc1ccccc1-n1cncn1 as the compound, how does the cytotoxicity call read?
**A.** inactive

**Q.** For CCS(=O)(=O)N1CC[C@@H]2CO[C@H](CN3CCN(C)CC3)[C@@H]2C1, which cytotoxicity call is on record?
**A.** inactive

**Q.** C[C@H](CO)N1C[C@H](C)[C@H](CN(C)C(=O)Nc2ccccc2C(F)(F)F)OCc2cnnn2CCCC1=O was tested. Which cytotoxicity call did it give?
**A.** inactive

**Q.** Which cytotoxicity call does the source give for COCC(=O)N1C[C@@H](C(=O)N2CCCO2)C[C@@H]2OCC[C@@H]21 here?
**A.** inactive

**Q.** For O=C(C[C@H]1CC[C@@H]2[C@H](COC[C@H](O)CN2Cc2ccccc2F)O1)N[C@H]1CCN(Cc2ccccc2)C1, which cytotoxicity call is on record?
**A.** inactive

**Q.** For CN(C)C(=O)C[C@H]1C=C[C@@H](NC(=O)C2CCOCC2)[C@H](CO)O1, which cytotoxicity call is on record?
**A.** inactive

**Q.** C[C@@H]1CCCCO[C@@H](CN(C)Cc2ccc(Cl)c(Cl)c2)[C@H](C)CN([C@H](C)CO)C(=O)c2cc(NC(=O)CCC(F)(F)F)ccc2O1 was tested. Which cytotoxicity call did it give?
**A.** inactive

**Q.** Cc1noc(C)c1S(=O)(=O)N(C)C[C@H]1OCc2cnnn2CCCC(=O)N([C@H](C)CO)C[C@H]1C was tested. Which cytotoxicity call did it give?
**A.** inactive

**Q.** Which cytotoxicity call does the source give for O=C(C[C@H]1C[C@@H]2c3cc(NC(=O)Nc4ccc(C(F)(F)F)cc4)ccc3O[C@@H]2[C@H](CO)O1)NC1CCCCC1 here?
**A.** inactive

**Q.** How did the cytotoxicity call turn out when C[C@@H]1CCCCO[C@H](CN(C)Cc2ccccc2)[C@@H](C)CN([C@H](C)CO)C(=O)c2cc(NS(=O)(=O)c3ccccc3)ccc2O1 was run?
**A.** inactive

**Q.** Which cytotoxicity call does the source give for Cc1noc(C)c1NC(=O)Nc1ccc2c(c1)C(=O)N([C@@H](C)CO)C[C@H](C)[C@H](CN(C)Cc1ccc(Cl)c(Cl)c1)OCCCC[C@@H](C)O2 here?
**A.** inactive

**Q.** With CC(C)Cn1c(=O)n(C)c(=O)c2[nH]cnc21 as the compound, how does the cytotoxicity call read?
**A.** inactive

**Q.** Which cytotoxicity call does the source give for CC1OC(OC2C(O)CC(OC3C(O)CC(OC4CCC5(C)C(CCC6C5CCC5(C)C(C7=CC(=O)OC7)CCC65O)C4)OC3C)OC2C)CC(O)C1O (stereo unspecified) here?
**A.** active

**Q.** For CC1CC=CC=CC=CC=CC(OC2OC(C)C(O)C(N)C2O)CC2OC(O)(CC(O)CC3OC3C=CC(=O)O1)CC(O)C2C(=O)O (stereo unspecified), which cytotoxicity call is on record?
**A.** inactive

**Q.** Which cytotoxicity call does the source give for NCC[C@H]1CC[C@@H](NC(=O)c2ccccc2F)[C@@H](CO)O1 here?
**A.** inactive

**Q.** C[C@@H]1CN([C@H](C)CO)C(=O)Cc2cc(NC(=O)Nc3ccccc3)ccc2O[C@H]1CN(C)S(=O)(=O)c1cn(C)cn1 was tested. Which cytotoxicity call did it give?
**A.** inactive

**Q.** With CC(CCC(=O)O)C1CCC2C3C(O)CC4CC(O)CCC4(C)C3CC(O)C12C (stereo unspecified) as the compound, how does the cytotoxicity call read?
**A.** inactive

**Q.** How did the cytotoxicity call turn out when CC1(C)C(=O)NCCN1C(=O)c1ccco1 was run?
**A.** inactive

**Q.** For O=C(O)CCSC[C@@H]1O[C@H]2O[C@@H]3[C@@H](O)[C@H](O)[C@H](O[C@@H]4[C@@H](O)[C@H](O)[C@H](O[C@@H]5[C@@H](O)[C@H](O)[C@H](O[C@@H]6[C@@H](O)[C@H](O)[C@H](O[C@@H]7[C@@H](O)[C@H](O)[C@H](O[C@@H]8[C@@H](O)[C@H](O)[C@H](O[C@@H]9[C@@H](O)[C@H](O)[C@H](O[C@@H]1[C@@H](O)[C@@H]2O)O[C@H]9CSCCC(=O)O)O[C@H]8CSCCC(=O)O)O[C@H]7CSCCC(=O)O)O[C@H]6CSCCC(=O)O)O[C@H]5CSCCC(=O)O)O[C@H]4CSCCC(=O)O)O[C@H]3CSCCC(=O)O, which cytotoxicity call is on record?
**A.** inactive

**Q.** With O=C(CCCCC(=O)N/N=C/[C@H](O)[C@@H](O)[C@@H](O)[C@H](O)C(=O)O)NO as the compound, how does the cytotoxicity call read?
**A.** inactive

**Q.** How did the cytotoxicity call turn out when C[C@@H]1CCCCO[C@@H](CN(C)C(=O)CCC(F)(F)F)[C@@H](C)CN([C@@H](C)CO)C(=O)c2cc(NC(=O)CCC(F)(F)F)ccc2O1 was run?
**A.** inactive

**Q.** Which cytotoxicity call does the source give for COc1ccc(NC(=O)N(C)C[C@@H]2OCc3ccccc3-c3c(n(C)c4ccccc34)C(=O)N([C@H](C)CO)C[C@H]2C)cc1 here?
**A.** inactive

**Q.** Which cytotoxicity call does the source give for COc1ccc(S(=O)(=O)N(C)C[C@@H]2Oc3cc(C#CC4CC4)ccc3S(=O)(=O)N([C@@H](C)CO)C[C@@H]2C)cc1 here?
**A.** inactive

**Q.** With COc1ccc(NC(=O)N(C)C[C@H]2OCCCC[C@@H](C)Oc3ccc(NC(=O)Nc4cccc5ccccc45)cc3C(=O)N([C@H](C)CO)C[C@@H]2C)cc1 as the compound, how does the cytotoxicity call read?
**A.** inactive

**Q.** With CCC(=O)N[C@H]1C=C[C@H](CC(=O)OC)O[C@@H]1CO as the compound, how does the cytotoxicity call read?
**A.** inactive

**Q.** CC(=O)O[C@H]1C[C@@]2(C)[C@@H](C[C@@H](O)[C@@H]3[C@@]4(C)CC[C@@H](O)[C@@H](C)[C@@H]4CC[C@@]32C)/C1=C(/CCC=C(C)C)C(=O)O was tested. Which cytotoxicity call did it give?
**A.** inactive

**Q.** For C[C@@H]1CN([C@@H](C)CO)C(=O)c2cc(NC(=O)Cc3cn(C)c4ccccc34)ccc2O[C@@H]1CN(C)C(=O)Nc1cccc2ccccc12, which cytotoxicity call is on record?
**A.** active

**Q.** O=C(C[C@@H]1CC[C@H]2[C@@H](COC[C@H](O)CN2Cc2ccccc2F)O1)N[C@H]1CCN(Cc2ccccc2)C1 was tested. Which cytotoxicity call did it give?
**A.** inactive

**Q.** CC(C)NC(=O)N(C)C[C@@H]1Oc2ccc(NS(=O)(=O)c3cn(C)cn3)cc2CC(=O)N([C@@H](C)CO)C[C@@H]1C was tested. Which cytotoxicity call did it give?
**A.** inactive

**Q.** COC(=O)[C@@]12CCC(C)(C)C[C@@H]1[C@@H]1C(=O)C=C3[C@]4(C)C=C(C#N)C(=O)C(C)(C)[C@H]4CC[C@]3(C)[C@@]1(C)CC2 was tested. Which cytotoxicity call did it give?
**A.** active

**Q.** Which cytotoxicity call does the source give for C=C[C@](C)(O)CC/C=C(\C)C(=O)O[C@@H]1[C@@H](O[C@@](C)(C=C)CC/C=C(\C)C(=O)O[C@H]2C[C@@]3(C(=O)O[C@H]4OC[C@@H](O[C@H]5O[C@@H](CO)[C@@H](O)[C@@H](O[C@H]6O[C@@H](CO)[C@@H](O[C@H]7O[C@@H](CO)[C@@H](O)[C@@H](O)[C@@H]7O)[C@@H](O)[C@@H]6O)[C@@H]5O)[C@@H](O)[C@@H]4O)[C@@H](O)C[C@@]4(C)C(=CC[C@H]5[C@@]6(C)CC[C@@H](O[C@H]7O[C@@H](CO)[C@@H](O[C@H]8O[C@@H](CO)[C@@H](O)[C@@H](O[C@H]9OC[C@@H](O)[C@@H](O)[C@@H]9O)[C@@H]8O)[C@@H](O)[C@@H]7O)C(C)(C)[C@@H]6CC[C@@]54C)[C@@H]3CC2(C)C)OC[C@@H](O)[C@H]1O here?
**A.** active

**Q.** How did the cytotoxicity call turn out when COC(=O)[C@@H](NC(=O)Cn1cc(COc2ccccc2/C=C(C)/C=C/C(=O)NO)nn1)c1ccccc1 was run?
**A.** inactive

**Q.** For Cc1noc(C)c1NC(=O)Nc1ccc2c(c1)C(=O)N([C@H](C)CO)C[C@H](C)[C@@H](CN(C)C(=O)Nc1ccc3c(c1)OCO3)OCCCC[C@H](C)O2, which cytotoxicity call is on record?
**A.** inactive

**Q.** C[C@H]1CCCCO[C@H](CN(C)Cc2ccc(Cl)c(Cl)c2)[C@@H](C)CN([C@@H](C)CO)C(=O)c2cc(NC(=O)CCC(F)(F)F)ccc2O1 was tested. Which cytotoxicity call did it give?
**A.** inactive
